JMJD2A Tudor inh = inhibitors of human JMJD2A Tudor domain; AID 504339; 4.4% of 390,000 active; AlphaScreen JMJD2A-Tudor / H3K4me3 peptide binding; O75164; Potency, µM (doses to about 114 µM), actives largely listed as inhibitors; also: nearly all actives have a fitted effect of over 50% in size
HP1b chromo inh = inhibitors of HP1-beta chromodomain binding to methylated histone tails | P83916 | AID 540317 | Potency, µM (doses to about 114 µM), most hits filed as inhibitors | AlphaScreen HP1-beta / biotin-H3K9me3 peptide binding | 0.56% of 390,000 active; also: nearly all actives have a fitted effect of over 70% in size
Target sequence (P83916 whole entry, looked up): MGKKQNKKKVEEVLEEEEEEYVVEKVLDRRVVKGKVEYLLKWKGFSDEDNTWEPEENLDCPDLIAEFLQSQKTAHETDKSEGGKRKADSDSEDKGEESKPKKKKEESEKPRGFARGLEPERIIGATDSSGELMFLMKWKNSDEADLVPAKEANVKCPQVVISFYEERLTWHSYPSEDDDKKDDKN
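AlphaScreen: HP1-beta (50 nM) preformed 30 min with biotin-H3(1-18)K9me3 peptide (50 nM) in PBS pH 7.4, 0.01% Tween-20. Compound added for 30 min at RT, then streptavidin donor/nickel chelate acceptor beads (10 ug/mL) for 30 min.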
BAZ2B inh = inhibitors of human BAZ2B bromodomain; AlphaScreen BAZ2B-H3K14Ac peptide displacement; Potency, µM (doses to about 114 µM), usual class: inhibitors; 4.4% of 360,000 active; AID 504333; also: nearly all actives have a fitted effect of over 60% in size
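Compounds, titrated to a top concentration of 110 uM, were incubated 30 min at room temperature with preformed BAZ2B/acetyl-K14 H3 peptide complex (50 nM each). Proximity signal was measured by AlphaScreen after 20 min with beads.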
G9a inh = blocks human histone lysine methyltransferase G9a; G9a H3K9 monomethylation, AlphaScreen, 2 h; Potency, µM (titrated, usually from 102 µM), most hits filed as inhibitors; 8.8% of 350,000 active; AID 504332; also: nearly all actives have a fitted effect of over 75% in size
Target sequence (Q96KQ7 913-1193 limits assumed): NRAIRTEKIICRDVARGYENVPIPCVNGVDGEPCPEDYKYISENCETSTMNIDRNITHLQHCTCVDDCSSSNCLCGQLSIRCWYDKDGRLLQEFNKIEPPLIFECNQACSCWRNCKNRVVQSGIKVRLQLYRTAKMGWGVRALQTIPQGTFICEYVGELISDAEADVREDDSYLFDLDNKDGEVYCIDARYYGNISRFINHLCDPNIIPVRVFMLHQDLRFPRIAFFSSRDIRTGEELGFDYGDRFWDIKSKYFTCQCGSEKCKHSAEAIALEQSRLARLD
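Quantitative HTS format: methyltransferase activity on a biotin-tagged H3K9 peptide is measured by AlphaScreen, using a rabbit anti-monomethyl-H3K9 antibody with streptavidin donor and anti-IgG acceptor beads. Final levels are 20 nM enzyme, 500 nM peptide, 20 uM SAM; 2 h RT.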
Sfp inh = blocks B. subtilis Sfp PPTase activity; Potency, µM, usual class: inhibitors; 3.5% of 310,000 active; Biochemical Sfp PPTase activity, qHTS; Q9F4F7;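 also: the enzyme is Sfp with the accession as filed and its product quenches rhodamine fluorescence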
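With Hepes-Na pH 7.6 buffer containing 10 mM MgCl2, Sfp (15 nM) modified BHQ-2-YbbR (12.5 uM) using rhodamine-CoA (5 uM). Two reads 30 minutes apart at 525/598 nm yielded each well's rate.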
TDP1 block = inhibitors of human tyrosyl-DNA phosphodiesterase TDP1; Q9NUW8; recombinant TDP1, AlphaScreen DNA substrate cleavage; Potency, µM (series often up to 130 µM), actives largely listed as inhibitors; 0.28% of 350,000 active; AID 485290; also: nearly all actives have a fitted effect of over 40% in size
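E. coli-derived human Tdp1, 1 nM final. Cpd preinc 15 min RT; substrate 15 nM final, 5 min RT; AS bead mix 10 ug/ml final, 10 min RT. Signal loss = tyrosine-FITC cleavage. No-enzyme wells = max signal.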
A number is an active result; n = inactive; u = inconclusive; x = no result given; [ ] = another dose, or the depositor's remark. Compounds with a hit are over-represented: about 12% of the library has one in this group of screens. Calls follow the shape of the dose curve; as a rule, active = well fitted curve in the direction sought with a large enough effect; inconclusive = small, poorly fitted or top-dose-only effect, or another doubt; inactive = no such curve, though single readings can be large; an effect the other way counts as inactive or inconclusive.

SMILES	JMJD2A Tudor inh	HP1b chromo inh	BAZ2B inh	G9a inh	Sfp inh	TDP1 block
CCOC(=O)c1ccc(Nc2nc3nonc3nc2Nc2cccc(C)c2C)cc1	u	n	22.4µM	n	x	n
CN(C)c1ccc(NC(=O)c2sc(SCC(=O)Nc3ccc(Br)cc3)nc2N)cc1	n	n	n	n	n	n
Cc1ccccc1N1CC(C(=O)Nc2ccc(S(=O)(=O)NCC3CCCO3)cc2)CC1=O (stereo not given)	89.1µM	n	n	n	n	n
O=C(NCCc1ccccc1)c1ccc(-n2cnnn2)cc1	n	n	n	n[12.7 µM]	n	n
COC(=O)c1ccc(N2CCOCC2)c(NC(=O)c2ccco2)c1	n	n	n	n	n	n
O=C(O)c1ccc(NC(=O)C2CC=CCC2C(=O)O)cc1 (stereo not given)	u	n	n	n	n	x
Cc1ccc(C)c(N2CCN(C3=C(c4ccccc4)C(=O)c4ccccc43)CC2)c1	2.5µM	u	u	3.2µM	x	n
CCNC(=S)N(CCc1c(C)[nH]c2ccccc12)Cc1cccnc1	u	u	u	u	n	x
Cc1ccnc(SCc2ccc([N+](=O)[O-])cc2)n1	n	n	n	n	n	n
COc1ccc(CCNC(=O)CCCC(=O)n2nc(C)c3ccccc32)cc1OC	n	n	n	79.4µM	n	n
COc1cc(OC)cc(C(=O)NCCSc2c[nH]c3ccccc23)c1	n	n	n	45µM	n	x
O=C(COC(=O)CCC1CCCC1)Nc1ccccc1Br	n	n	n	n[12.7 µM]	x	79.4µM
Cc1ccc2cc(C(c3nnnn3CC3CCCO3)N3CCc4ccccc4C3)c(=O)[nH]c2c1 (stereo not given)	n	n	n	u	10µM	n
COc1cccc(C(=O)N2CCN(C3CCN(Cc4ccccc4)CC3)CC2)c1	x	x	28.2µM	8.91µM	u	n
O=C1CN(C(=O)COC(=O)c2cccc(S(=O)(=O)NCc3ccccc3)c2)c2ccccc2N1	n	n	n	n[12.7 µM]	n	n
Cc1ccccc1-c1cc(-n2ccnc2)ncn1	x	x	x	x	n	25.1µM
Cc1ccc(NN2C(=O)C=C(c3ccccc3)C2=O)cc1	n	n	n	10µM	11µM	n
COC(=O)c1ccccc1-c1ccc(/C=N/NC(N)=O)o1	n	n	n	u	n	x
FC(F)(Cl)c1nnc2ccc(Sc3ccccn3)nn12	n	n	n	25.1µM	n	n
CCn1c(N)c(C(=O)N2CCOCC2)sc1=S	n	u	n	10µM	45µM	n
COc1cccc(CN2C[C@]34C=C[C@@H](C[C@@H]3S2(=O)=O)O4)c1	n	n	n	n	89µM	x
O=C(CSc1nnc2ccc(-c3cccnc3)nn12)Nc1ccc(F)cc1	n	n	n	n	x	x
O=C(O)CN1C(=O)/C(=C\c2cccc(OCc3ccc(Cl)cc3)c2)SC1=S	u	n	45µM	40µM	u	n
O=C(COC(=O)CCc1nc2ccccc2s1)Nc1cccc(S(=O)(=O)N2CCOCC2)c1	n	n	n	u	n	n
O=C(CN(Cc1ccccc1Cl)C(=O)c1csnn1)NCCc1ccccc1	n	n	n	n	n	n
SMILES	JMJD2A Tudor inh	HP1b chromo inh	BAZ2B inh	G9a inh	Sfp inh	TDP1 block
Cn1cccc1CNC1CCCCC1	n	n	n	50µM	n	n
CCN(C(=O)c1ccc(S(=O)(=O)N2CCOCC2)cc1)C1CCS(=O)(=O)C1 (stereo not given)	n	n	n	n	x	x
CN(C)c1ccc(CNC(=O)CN2CCSc3ccc(S(=O)(=O)N(C)C)cc32)cc1	45µM	n	40µM	7.9µM	x	n
CC1CCCC(NC(=O)CN(C)CC(=O)Nc2ccc(F)cc2)C1C (stereo not given)	n	n	n	n[0.501 µM]	x	n
COCCn1c(-c2ccccc2)cnc1SCC(=O)Nc1cccc2ccccc12	50µM	u	45µM	32µM	n	n
C/C(CCC1CC(C)(C)OC1=O)=N\NC(N)=S (stereo not given)	79µM	n	u	8.9µM	45µM	x
N#Cc1ccc(CN(c2ccncc2)S(=O)(=O)c2ccccc2)cc1	n	n	n	n	n	n
CSc1nnc(NC(=O)c2ccc3c(c2)OCO3)s1	n	n	n	28.2µM	n	n
Cc1nc(NCc2ccco2)c2c(C)c(C)sc2n1	3.2µM	u	28µM	8.9µM	n	n
Oc1ccc(C[C@@H]2CNCCN2CCc2cc(C(F)(F)F)cc(C(F)(F)F)c2)cc1	n	n	n	n[2.33 µM]	x	n
O=C/C=C/c1c(-c2ccccc2)cc2oc3ccccc3cc1-2	6.3µM	6.3µM	3.5µM	8.9µM	n	x
CCOc1cc(C(=O)N(Cc2nc(-c3ccc(C)cc3)no2)C(C)C)cc(OCC)c1OCC	n	n	n	n	x	n
Cc1ccc(S(=O)(=O)N(C)C)cc1NC(=S)NNC(=O)C1CC1	n	n	n	n	n	n
O=C(Nc1ccccc1N1CCCCC1)c1cccc(Cl)c1	n	n	n	n	n	x
Clc1ccc(Cn2cc3c(n2)-c2cc4ccccc4n2C3)cc1	n	n	x	x	x	n
COc1ccc(-n2c(COc3ccc(C)cc3)nnc2SCC(N)=O)cc1	n	n	n	32µM	n	n
Cc1nc2c(C(=O)NCc3ccccc3)c[nH]n2c(=O)c1Cc1ccccc1Cl	n	u	n	n	x	n
N[C@@H](C(=O)O)c1ccc(C(=O)O)cc1	x	x	x	x	n	n
O=C(CCc1cn(Cc2ccc(F)cc2)c2ccccc12)N1CCOCC1	n	n	n	u	n	x
CCN1CCN(c2ccc(S(=O)(=O)N3CCCCC3)cc2NC(=O)c2ccc([N+](=O)[O-])o2)CC1	u	u	n	35.5µM	x	x
COc1ccc(CNCc2cc(OC)ccc2OC)cc1	28µM	n	56µM	13µM	n	x
COc1ccc(N(CC(=O)N2CCCC2)S(=O)(=O)c2ccc(NC(C)=O)cc2)cc1	n	n	n	u	n	n
O=C(COC(=O)c1ccc(Br)o1)Nc1ncc(Cl)cc1Cl	u	n	50.1µM	u	n	n
COc1cc(CCC(=O)OCC(=O)N(CCC#N)c2ccccc2)cc(OC)c1OC	n	n	n	n	n	n
O=C1NC(=S)S/C1=C\c1coc2ccc(O)cc2c1=O	n[11.4 µM]	n	u	45µM	n	x
